± gives the standard deviation of the averaged measurements.
Assays:
MDA-MB-231 [1] = test: cell viability relative to vehicle unstimulated control (fraction); higher = more viable cells; settings: pre-treatment time: 18 h then 24 h IFNg/TNF
MDA-MB-231 [2] = test: kynurenine production, fold change vs DMSO IFNg/TNF control; higher = more kynurenine produced (less inhibition); settings: pre-treatment time: 18 h then 24 h IFNg/TNF
How it was run: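 MDA-MB-231 cells (7 × 10^4/well, 96-well plates, seeded 24 h earlier) were pre-treated 18 h with each natural product in 0.1% DMSO, then stimulated 24 h with IFNγ (1 U/ml) and TNF (6.25 ng/ml) at 37°C. Supernatant kynurenine was read at 492 nm after trichloroacetic acid and p-dimethylaminobenzaldehyde treatment, against 0–100 μM standards. Kynurenine production is the fold change over cytokine-stimulated vehicle wells on the same plate, averaged over duplicate plates in the first screening round.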
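For cell viability relative to vehicle unstimulated control in this document: viability of the cells left after supernatant collection, read with Deep Blue dye added for 4 h, as absorbance at 570 nm minus 600 nm.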

SMILES	cell viability (MDA-MB-231 [1])	kynurenine production (MDA-MB-231 [2])
CC(C)=CCCC(C)(OC1OC(CO)C(O)C(O)C1O)C1CCC2(C)C1C(O)CC1C3(C)CC(O)C(OC4OC(CO)C(O)C(O)C4OC4OC(CO)C(O)C(O)C4O)C(C)(C)C3CCC12C (centres undefined) [Gypenoside XLVI] (compound dose: 10 uM)	1.03 ± 0.27	0.812 ± 0.16
O=C(O)c1cncc(C(=O)O)c1 [3-5-pyridinedicarboxylic acid] (compound dose: 10 uM)	1.04 ± 0.044	0.983 ± 0.025
O=C1O[C@H]2[C@@H]3OC(=O)c4cc(O)c(O)c(O)c4-c4c(O)c(O)c5oc(=O)c6c(c(O)c(O)c7oc(=O)c4c5c76)-c4c(cc(O)c(O)c4O)C(=O)OC[C@H]3OC(O)[C@@H]2OC(=O)c2cc(O)c(O)c(O)c2-c2c1cc(O)c(O)c2O (mixture of isomers) [Punicalagin] (compound dose: 10 uM)	1.001 ± 0.0011	0.1 ± 0.0087
CC12CCC(C1)C(C)(C)C2=O (single isomer, unassigned; (-)) [(-)-Fenchone] (compound dose: 10 uM)	1.121 ± 0.0077	0.955 ± 0.13
C=C1CC/C=C(\C)CC[C@@H]2[C@@H]1CC2(C)C [β-Caryophyllene] (compound dose: 10 uM)	0.9919 ± 0.0069	0.844 ± 0.19
COC(=O)C1=CO[C@@H](O[C@@H]2O[C@H](CO)[C@@H](O)[C@H](O)[C@H]2O)[C@@H]2C(CO)=CC[C@H]12 [Geniposide] (compound dose: 10 uM)	0.947 ± 0.031	0.939 ± 0.023
C[C@@]12C[C@@]3(O)O[C@@H](O1)[C@]1(COC(=O)c4ccccc4)[C@H]3C[C@@]12O[C@@H]1O[C@H](CO)[C@@H](O)[C@H](O)[C@H]1O [Paeoniflorin] (compound dose: 10 uM)	1.03 ± 0.16	1.34 ± 0.27
CC(C)=CCC/C(C)=C/C=O [Citral] (compound dose: 10 uM)	0.922 ± 0.019	0.864 ± 0.074
CC(=O)O[C@@H]1CC[C@@]2(C)[C@@H](CC[C@]3(C)[C@@H]2C(=O)C=C2[C@@H]4[C@@H](C)[C@H](C)CC[C@]4(C)CC[C@]23C)[C@@]1(C)C(=O)O (compound dose: 10 uM)	1.03 ± 0.031	1.06 ± 0.062
CC1(C)CC[C@]2(C(=O)O[C@@H]3O[C@H](CO)[C@@H](O)[C@H](O)[C@H]3O)CC[C@]3(C)C(=CC[C@@H]4[C@@]5(C)CC[C@H](O[C@@H]6O[C@H](C(=O)O)[C@@H](O)[C@H](O)[C@H]6O)C(C)(C)[C@@H]5CC[C@]43C)[C@@H]2C1 [Chikusetsusaponin Iva] (compound dose: 10 uM)	0.986 ± 0.01	0.788 ± 0.14
CC1(C)O[C@H]2CC(=O)OC[C@]23[C@H]2CC[C@@]4(C)[C@H](c5ccoc5)OC(=O)[C@H]5O[C@]54[C@]2(C)C(=O)C[C@@H]13 [Limonin] (compound dose: 10 uM)	0.9819 ± 0.0068	0.86 ± 0.3
C[C@H]1[C@H](C)CC[C@]2(C(=O)O)CC[C@]3(C)C(=CC[C@@H]4[C@@]5(C)C[C@@H](O)[C@H](O)[C@@](C)(CO)[C@@H]5CC[C@]43C)[C@H]12 [Asiatic acid] (compound dose: 10 uM)	1.01 ± 0.018	0.85 ± 0.16
CC1=CC23C(=O)C(C=C4COC(C)(C)OC4C24OC(C)(C)OC14)C1C(CC3C)C1(C)C (centres undefined) [Ingenol-3,4:5,20-diacetonide] (compound dose: 10 uM)	1.04 ± 0.022	1.11 ± 0.045
CC1(C)CCCC2(C)C1CCC1(C)OCCC12 (centres undefined) [Ambroxide] (compound dose: 10 uM)	0.964 ± 0.053	0.891 ± 0.13
C=C1C[C@@]23CC[C@H]4[C@@](C)(CCC[C@@]4(C)C(=O)O)[C@@H]2CC[C@@H]1C3 [Kaurenoic acid] (compound dose: 10 uM)	1.006 ± 0.0069	0.878 ± 0.12
CC(C)=CC/C=C(\C)[C@H]1CC[C@]2(C)[C@@H]1[C@H](O)C[C@@H]1[C@@]3(C)CC[C@H](O[C@@H]4O[C@H](CO)[C@@H](O)[C@H](O)[C@H]4O[C@@H]4O[C@H](CO)[C@@H](O)[C@H](O)[C@H]4O)C(C)(C)[C@@H]3CC[C@]12C [Ginsenoside Rg5] (compound dose: 10 uM)	0.906 ± 0.032	0.876 ± 0.12
COC(=O)[C@]1(C)CC[C@]2(C(=O)O[C@@H]3O[C@H](CO)[C@@H](O)[C@H](O)[C@H]3O)CC[C@]3(C)C(=CC[C@@H]4[C@@]5(C)C[C@H](O)[C@H](O[C@@H]6OC[C@@H](O[C@@H]7O[C@H](CO)[C@@H](O)[C@H](O)[C@H]7O)[C@H](O)[C@H]6O)[C@@](C)(CO)C5CC[C@]43C)[C@H]2C1 (some centres undefined) [Esculentoside H] (compound dose: 10 uM)	0.984 ± 0.043	0.825 ± 0.099
